Drawing on PubChem BioAssay AID602281 (The Scripps Research Institute Molecular Screening Center, 2012), this text covers inhibition for 100 compounds.

Structures are written as SMILES. In all, about 360,000 compounds went through this assay and about 2,900 (0.81%) were called active.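 How the source made its calls: active means inhibition above the mean inhibition across every tested compound plus 3 SD (cut at about 22% in these data); inactive means the rest.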 Many of the other results were omitted from the sample, so actives are more common in it than they were.

For this assay, the target named is Perilipin-5 (Homo sapiens) + 1-acylglycerol-3-phosphate O-acyltransferase ABHD5 (Homo sapiens) (UniProt Q00G26+Q8WTS1). Briefly: ABHD5-PLIN5 interaction inhibitors, primary screen, cell lysate, split luciferase complementation, luminescence (AID 602281).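 Further: 0% = DMSO only wells and the 100% control is not disclosed.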 The conditions noted are these: Split G. princeps luciferase complementation, 4 h, at 4 µM, hits give high values.
Chain of Perilipin-5 (Homo sapiens) + 1-acylglycerol-3-phosphate O-acyltransferase ABHD5 (Homo sapiens) (Q00G26 whole entry, looked up): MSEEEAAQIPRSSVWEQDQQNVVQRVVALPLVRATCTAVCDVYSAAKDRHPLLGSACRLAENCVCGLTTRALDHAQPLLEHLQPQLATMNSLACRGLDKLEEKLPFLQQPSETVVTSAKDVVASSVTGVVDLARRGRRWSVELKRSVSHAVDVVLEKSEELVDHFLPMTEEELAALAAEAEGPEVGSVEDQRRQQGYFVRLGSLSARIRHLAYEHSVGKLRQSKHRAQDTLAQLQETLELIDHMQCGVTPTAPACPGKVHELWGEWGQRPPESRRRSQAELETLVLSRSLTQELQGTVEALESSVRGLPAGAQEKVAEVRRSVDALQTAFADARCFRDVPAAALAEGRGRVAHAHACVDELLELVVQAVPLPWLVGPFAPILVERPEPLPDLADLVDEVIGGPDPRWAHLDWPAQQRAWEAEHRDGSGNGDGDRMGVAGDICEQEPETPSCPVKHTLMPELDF
Chain of Perilipin-5 (Homo sapiens) + 1-acylglycerol-3-phosphate O-acyltransferase ABHD5 (Homo sapiens) (Q8WTS1 whole entry, looked up): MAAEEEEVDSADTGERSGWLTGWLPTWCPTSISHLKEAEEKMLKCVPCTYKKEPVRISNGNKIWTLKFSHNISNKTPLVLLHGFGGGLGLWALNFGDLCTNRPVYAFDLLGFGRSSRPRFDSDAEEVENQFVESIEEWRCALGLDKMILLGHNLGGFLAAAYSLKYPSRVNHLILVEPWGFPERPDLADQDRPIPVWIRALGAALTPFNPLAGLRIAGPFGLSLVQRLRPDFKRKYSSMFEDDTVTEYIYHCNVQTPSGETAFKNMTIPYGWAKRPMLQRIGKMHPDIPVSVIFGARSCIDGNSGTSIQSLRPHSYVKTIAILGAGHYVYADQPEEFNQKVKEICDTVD
As usually defined, the inhibition is the change of the read-out against control, counted positive when it falls. On to `CN(C)C(=O)COC(=O)c1cccc(S(=O)(=O)N2CC3(C)CC2CC(C)(C)C3)c1` (stereo not given), for which the inhibition is -4.49% (inactive).
Take `COCCCNC(NC(=O)c1ccc(C)cc1)C(Cl)(Cl)Cl` (stereo not given): the inhibition is -2.85% (inactive).
The figure for `Cc1[nH]c2ccccc2c1C(=O)C(C)Sc1nnc(C2CC2)o1` (stereo not given) is -5.93% (inactive); for `CNS(=O)(=O)c1cccc(C(=O)OCCCC(=O)c2ccccc2)c1` it is 5.65% (inactive).
The figure for `Cc1c(CCOC(=O)c2cc([N+](=O)[O-])ccc2Cl)sc[n+]1CCCCS(=O)(=O)[O-]` is 7.78% (inactive).
The figure for `COc1ccc(C(C(=O)NCc2ccccc2)N(Cc2cccs2)C(=O)c2cnccn2)cc1` (stereo not given) is -0.58% (inactive); for `COc1cccc(-c2sc3ccc(OC)cc3c2-c2ccc(OCCN3CCCCC3)cc2)c1` it is 14.8% (inactive); for `CCN(CC(=O)Nc1c(F)cccc1F)C(=O)c1ccc(-c2ccc(C(C)=O)cc2)o1` it is -6.21% (inactive).
With `CSc1ccccc1OCc1cc(C(=O)N2C[C@H]3CC[C@H]2C3)no1`, the inhibition was -0.37% (inactive).
The figure for `CCOc1ccc(NC(=S)NC(=O)/C=C/c2ccc(OC)cc2)c([N+](=O)[O-])c1` is 2.26% (inactive); for `CC1CSc2nnc(CCc3ccccc3)n21` (stereo not given) it is 0.6% (inactive).
Take `Cc1ccc(Cn2c(C)nc3c(c2=O)c2nc4ccccc4nc2n3Cc2ccco2)cc1`: the inhibition is 65.3% (active).
Consider `COc1ccc(-n2cc(CN(C)Cc3n[nH]c(=O)[nH]3)c(-c3cccc(F)c3)n2)cc1`, for which the inhibition was 7.9% (inactive).
As to `c1ccc(CCc2ccccn2)cc1`, the inhibition is -3.97% (inactive).
The figure for `CC1=C(C(=O)N2CCOCC2)CC(CC(=O)NCc2ccco2)C(=O)N1Cc1ccc(F)cc1` (stereo not given) is 5.09% (inactive); for `NC1=NC(=O)S/C1=C\c1ccc(O)cc1` it is 7.71% (inactive).
The figure for `COc1cc(C(=O)NNC(=O)c2ccc(S(=O)(=O)N3CCCCC3)cc2)cc(OC)c1OC` is 0.06% (inactive).
The figure for `Cc1cccc(NC(=O)c2nc(S(=O)(=O)Cc3ccccc3)ncc2Cl)c1` is 72.4% (active); for `Cc1nc([N+](=O)[O-])nn1C12CC3CC(CC(Br)(C3)C1)C2` it is -11.4% (inactive).
Regarding `Nc1cccc(OCCCCCOc2cccc(N)c2)c1`, the inhibition was 68.8% (active).
The figure for `Cc1ccc2[nH]c(=O)c(CC=C(Cl)Cl)c(C)c2c1` is 1.26% (inactive); for `COc1cc(C(O)c2nc(-c3cccc(C(=O)O)c3)cs2)ccc1F` (stereo not given) it is 7.06% (inactive).
As for `COc1ccc(CCNC(=O)c2ccc(CS(=O)(=O)c3ccc(Br)cc3)o2)cc1OC`, the inhibition was 5.5% (inactive).
The figure for `O=C(NNc1c2ccccc2nc2ccccc12)c1cc2ccccc2cc1O` is 26.3% (active); for `NS(=O)(=O)c1ccc(NC(=O)COC(=O)C2(c3ccc(F)cc3)CCCC2)cc1` it is -6.25% (inactive); for `CC(C)c1ccc2oc(=O)cc(CN3CCN(Cc4ccccc4)CC3)c2c1` it is -1.39% (inactive).
For the compound `Cc1nc2ccccn2c1C(=O)NN=C1CCN(C)CC1`, the inhibition was -0.19% (inactive).
As for `COc1ccc(NC(=O)ON=C2c3ccccc3-c3ccccc32)cc1`, the inhibition was -4.58% (inactive).
In the case of `CCOc1ccc(NC(=O)C(C)N2C(=O)c3ccccc3C2=O)cc1` (stereo not given), the inhibition is -3.97% (inactive).
The figure for `CCCCOC(=O)CNc1nnc(SCC(=O)OCC)[nH]c1=O` is 55.4% (active); for `O=C(CNc1ccc(F)cc1F)NC(=O)NCc1ccco1` it is -0.2% (inactive); for `O=S(=O)(NC1CC1)c1ccc(F)c(F)c1` it is 7.64% (inactive).
The figure for `Cc1ccc(-n2c(SCC(=O)Nc3ncc(Cl)cc3Cl)nc3ccccc32)cc1` is -7.45% (inactive); for `CCOc1cc(S(=O)(=O)NCc2ccc3c(c2)OCO3)ccc1F` it is -2.91% (inactive); for `O=C(c1cccc(F)c1)N1CCC(O)(c2cccnc2)CC1` it is 0.25% (inactive).
The figure for `CN(C)c1cc(N)c2ccccc2n1` (tested in a mixture with another compound) is -3.32% (inactive); for `CN1CCC[C@@H]1CCO[C@](C)(c1ccccc1)c1ccc(Cl)cc1` it is 24.5% (active); for `COc1cc(CNCCN(C)C)ccc1OCc1c(F)cccc1Cl` it is 11.6% (inactive).
`CCc1ccc(C(=O)CSc2nnc(C)c(=O)[nH]2)cc1`: the inhibition was -3.63% (inactive).
The figure for `O=C(NCCS(=O)(=O)NCc1ccc(Cl)cc1)c1ccccc1` is -6.46% (inactive).
As for `Cc1ccc(-c2nnc(C)c(N3CC(C)OC(C)C3)n2)cc1` (stereo not given), the inhibition was -1.84% (inactive).
For the compound `CCOCCOC(=O)C1=C(C)N(C)C(=O)NC1c1ccccc1F` (stereo not given), the inhibition is 2.63% (inactive).
The figure for `COC(=O)[C@@H]1C[C@@]2(O)[C@H](O)[C@H](O)[C@H](O)C[C@H]2N1Cc1ccc(C(C)(C)C)cc1` is 6.53% (inactive).
The figure for `COC(=O)Nc1ccc(S(=O)(=O)N(C)CC(F)(F)C(F)F)cc1` is 4.74% (inactive); for `Cc1[nH]c(C)c(S(=O)(=O)N2CCN(c3cccc(C(F)(F)F)c3)CC2)c1C(=O)N1CCCCC1` it is -3.87% (inactive).
The figure for `Cc1cc(C)cc(N)c1` is -4.69% (inactive); for `Brc1ccc(-c2nn[nH]n2)cc1` it is -0.33% (inactive); for `O=C(Cn1ncc(N2CCCC2)c(Br)c1=O)c1ccc(Cl)cc1` it is 3.08% (inactive).
In the case of `O=C(CN1C2CCC1CC(NC(=O)C1CC1)C2)NCc1ccccc1` (stereo not given), the inhibition is -2.07% (inactive).
The figure for `Cc1ccc(S(=O)(=O)N(C)C)cc1NC(=O)c1ccccc1Br` is -0.6% (inactive); for `CC(C)(C)NC(=O)C(CCc1ccccc1)n1c(=O)c(-c2ccccc2)nc2ccccc21` (stereo not given) it is 22.9% (active).
The figure for `CC1(C)CCSC(/C=C/c2ccccc2)=N1` is 40.5% (active).
The figure for `Cc1nc2sc(C(c3ccco3)N3CCC4(CC3)OCCO4)c(O)n2n1` (stereo not given) is 22.7% (active); for `N#Cc1ccc(-c2nc3c(Cl)cc(C(F)(F)F)cn3c2Cc2ccccc2C(F)(F)F)cc1` it is 0.66% (inactive).
Take `CCN(CCCNC(=O)c1ccc2c(c1)NC(=O)CN2C)c1cccc(C)c1`: the inhibition was 76.6% (active).
As to `CCCCC(=O)N/N=C(\C)CC(=O)Nc1cc(Cl)ccc1OC`, the inhibition is 22.2% (active).
For `CCCCCNC(=O)C1C(=O)Nc2ccccc2C(=O)N1C(C)(C)C` (stereo not given), the inhibition was 4.37% (inactive).
The figure for `Cc1cc(N2CCCC2=O)cc(C)c1S(N)(=O)=O` is -1% (inactive); for `Cc1ccnc(SCCn2c(N(C)Cc3ccccc3)nc3c2c(=O)n(C)c(=O)n3C)n1` it is -0.81% (inactive); for `CCOC(=O)c1nnn(CC(=O)Nc2cccc(F)c2)c1C(=O)OCC` it is -0.66% (inactive).
The figure for `COc1ccc(/C=C/C(=O)c2cc(Br)ccc(=O)c2O)cc1` is 22.1% (active).
Regarding `COC(=O)[C@@H](NC(=O)Nc1cc(Cl)ccc1C)C(C)C`, the inhibition is 15.4% (inactive).
The figure for `O=C(CSc1nnc(-c2cccnc2)n1Cc1ccco1)c1ccc(Cl)cc1` is 22.5% (active).
The figure for `O=C(CN1CCN(c2ccccc2F)CC1)c1ccc2c(c1)OCO2` is 1.72% (inactive); for `CN(C)c1cccc(C(=O)N2CCC(n3nccc3NC(=O)C3CCOC3)CC2)c1` (stereo not given) it is -0.66% (inactive).
The figure for `N#Cc1ccccc1S(=O)(=O)N1CCN(C(=O)c2cc(-c3ccccc3)nn2-c2ccccc2)CC1` is -8.95% (inactive).
`COCCNc1nnc(SCC(=O)NNC(=O)c2ccco2)s1`: the inhibition is 0.13% (inactive).
The figure for `Cc1cc(C)cc(C(=O)NC(CC(N)=O)c2ccc(N3CCC(N4CCCCC4)CC3)c([N+](=O)[O-])c2)c1` (stereo not given) is -0.26% (inactive); for `CCc1ccccc1NC(=O)/C(=C/c1ccccc1)c1ccccc1` it is -13.9% (inactive); for `COc1cccc(N2CC(NS(=O)(=O)c3cccs3)CC2=O)c1` (stereo not given) it is 0.8% (inactive).
The figure for `COc1ccc(CN(C)Cc2nc3cc(OC)c(OC)cc3c(=O)[nH]2)c(OC)c1` is 3.55% (inactive); for `COC1=NC2=NCCN2C(OC)=N1` it is 7.21% (inactive).
With `COc1cccc(NCCC(=O)c2cccc([N+](=O)[O-])c2)c1`, the inhibition was -2.37% (inactive).
Regarding `C#CCOCCOCCOCCNc1nc(N2CCN(C(=O)C([C@@H](C)O)n3cc([C@@H](N)CCCCN)nn3)CC2)nc(N2CCN(C(=O)[C@H](CCCCN)n3cc(CN)nn3)CC2)n1` (stereo not given in full), the inhibition was 8.85% (inactive).
With `CC1CCCN(CC(=O)Nc2cc(Cl)ccc2Oc2ccccc2)C1` (stereo not given), the inhibition is -6.16% (inactive).
The figure for `COC(C[C@@H]1O[C@@H]1C(=O)[C@H](C)OCc1ccccc1)OC` is -0.78% (inactive); for `CCCCN1C(N)=NC[C@@H]1Cc1ccccc1` it is 4.61% (inactive).
The figure for `Nc1nc(NC(=O)/C=C/c2ccccc2)nn1-c1ccccc1` is 3.41% (inactive).
The figure for `Cc1ccccc1CN1C[C@@H]2C[C@@H](c3cn(C)nc3-c3ccccc3)N3CCC[C@@]23C1=O` is 22.1% (active); for `Cc1cc(C)c(NC(=O)CN2C(=O)NC(Cc3ccccc3)C2=O)c(C)c1` (stereo not given) it is 3.3% (inactive); for `COC(=O)c1ccccc1Oc1c(F)c(F)nc(N2CCOCC2)c1F` it is -7.97% (inactive).
For `Cc1cc(NC(=O)COC(=O)COc2ccc(Cl)cc2C)c([N+](=O)[O-])cc1C`, the inhibition was 4.5% (inactive).
The figure for `O=C(NCc1ccco1)c1cnn2c(C(F)(F)F)cc(-c3ccco3)nc12` is 3.22% (inactive); for `CCN(CCCNC(=O)CCn1c(=O)[nH]c2ccsc2c1=O)c1ccccc1` it is -1.79% (inactive).
The figure for `O=C(Nc1ccccc1Cl)NC1(C(=O)N2CCOCC2)CCCCC1` is -0.52% (inactive); for `CCN1CCN(C(=O)Cn2nc(C)n3c(cc4c(OC)cccc43)c2=O)CC1` it is 0.48% (inactive); for `O=C(NC1=CC(=O)c2ccccc2C1=O)c1ccccc1` it is 84.6% (active).
The figure for `O=C(CC(=O)c1cccnc1)c1ccccc1` is -23.9% (inactive).
For `CC(=O)Nc1ccc(NC(=O)CC2CCCC2)cc1`, the inhibition was 1.52% (inactive).
The figure for `Cc1cccc(C)c1NC(=O)C(c1cccc2ccccc12)n1c(=O)c(-c2ccco2)nc2ccccc21` (stereo not given) is 71.4% (active); for `O=C(c1cc2sccc2n1Cc1ccc(F)cc1)N1CCc2ccccc21` it is -4.45% (inactive).
The figure for `OCCCC1CCCCN1Cc1nc(Cc2ccccc2Cl)no1` (stereo not given) is 0.62% (inactive).
The figure for `CCOC(=O)CSc1nc(C)c(Oc2ccc(Cl)cc2Cl)c(=O)[nH]1` is -1.81% (inactive); for `COc1ccccc1NC(=O)COC(=O)Cc1ccc(S(=O)(=O)N2CCCCC2)s1` it is 0.2% (inactive); for `O=C(NCCOCc1ccc(Cl)cc1)c1ncn[nH]1` it is 24.2% (active).
For `Nn1c(SCC(=O)NC2CCCc3ccccc32)nnc1C1CC1` (stereo not given), the inhibition is 10.4% (inactive).
The figure for `CC(N)C12CC3CC(CC(O)(C3)C1)C2` (stereo not given) is -6.3% (inactive); for `CCC1CCCCN1C(=S)Nc1ccc(S(=O)(=O)Nc2ncccn2)cc1` (stereo not given) it is -5.25% (inactive).
The figure for `CCN(C(=O)CSc1nnnn1-c1ccccc1OC)C1CCS(=O)(=O)C1` (stereo not given) is 0.5% (inactive).
The figure for `COc1ccc(Cl)cc1NC(=O)CCS(=O)(=O)c1ccc(Br)cc1` is -6.29% (inactive).
